The values below come from PubChem BioAssay AID1259343 (VanderVen Lab, College of Veterinary Medicine, Cornell …, 2017).

Screen size: about 6,200 compounds; about 2,900 (47%) were called active. So high a share suggests a set chosen from earlier hits. Some of the results follow. Values without a mark were called inactive. Rule as the data show it: active = inhibition above about 50%; inactive = the rest.

This assay can be described thus: Mycobacterium tuberculosis growth inhibition, primary screen (AID 1259343). Conditions: inhibition: at 10 µM, stronger effect = higher value; outcome: 10 uM.
One may read the inhibition as the drop in the measured response relative to a control, in per cent. With `CCSc1ncc(CN2CCN(c3nc4ccccc4o3)CC2)cn1`, the inhibition was 95.3% (active).
The figure for `CC(C)=CCCC(C)=CC=NNc1ccc([N+](=O)[O-])cc1` is 62% (active); for `CC(C)c1csc(CN2CCC(C(=O)Nc3cccc(-c4ccco4)c3)CC2)n1` it is “inactive”.
The figure for `Cn1ccc(CC(=O)N2CCCC(C(=O)Nc3ccc(-c4ccco4)cc3)C2)c1` (stereo unspecified) is 84.1% (active).
The entry for `COc1ccc(-c2nn3c(nc2=O)-c2ccccc2NC3C(C)C)cc1` (stereo unspecified) is “inactive”.
Consider `Fc1ccc(-c2[nH]ncc2CN2CCC(c3ccccc3F)C2)c(F)c1` (stereo unspecified), for which the inhibition was 84.8% (active).
The figure for `CCOC(=O)C1CCCN(c2oc(-c3ccc(Cl)cc3)nc2C#N)C1` (stereo unspecified) is 12.5%.
The figure for `O=C(Nc1ccc(Oc2ccccc2)cc1)C1CC(=O)N(C2CC2)C1` (stereo unspecified) is 66.1% (active); for `O=S(=O)(Nc1c(F)cccc1F)c1cccc(Br)c1` it is 4.09%; for `c1ccc(-c2nc(NCCc3ccccn3)c3ccccc3n2)cc1` it is -27%.
The figure for `Clc1ccc(Cn2ncc3c(N4CCN(c5cccc(Cl)c5)CC4)ncnc32)cc1` is 14.4%; for `O=C(Nc1ncccc1OCC1CCCCC1)c1cscn1` it is 55.5% (active); for `O=c1ccn(CCOc2cc(Cl)cc(Cl)c2)c(Cl)c1` it is 53.2% (active).
`Fc1ccc(-c2cc(CNc3nccc(C4CCCC4)n3)no2)cc1`: the inhibition was 44.8%.
In the case of `CCOC(=O)CCCNC(=O)CSc1n[nH]c(-c2ccc(Br)cc2)n1`, the inhibition is 74.5% (active).
The figure for `CC12CCC3C(=CCc4cc(O)ccc43)C1CCC2=O` (stereo unspecified) is 43.2%; for `CC(C)CCOc1ccc(C=C(C#N)C#N)cc1` it is 51.5% (active); for `CN(Cc1cccc(NC(=O)C(C)(C)C)c1)C(=O)C(F)(F)F` it is 4.53%.
The figure for `Cc1cccc(-c2ccc(NC(=O)C3CCN(C(=O)c4cnsn4)CC3)cc2)c1` is 91.7% (active); for `O=C(CC[N+](=O)[O-])OC[C@H]1O[C@@H](O)[C@H](OC(=O)CC[N+](=O)[O-])[C@@H](OC(=O)CC[N+](=O)[O-])[C@@H]1OC(=O)CC[N+](=O)[O-]` it is 82.8% (active).
The figure for `Cc1cccc(OC2CN(c3nc(-c4ccccn4)nc4c3CCNC4)C2)c1` is 26.7%; for `Cc1ccc(C(=O)Cn2nnc(-c3ccccc3C)n2)c(C)c1` it is 90.1% (active).
Consider `COCCN=c1scc(-c2ccc(OC(F)F)cc2)n1N=Cc1ccc(OC)cc1`, for which the inhibition was 63.2% (active).
The figure for `N#Cc1ccc(CON=Cc2ccc(OC(F)F)cc2)cc1` is -4.56%; for `Cc1c(CCCl)c(Cl)n2c(nc3ccccc32)c1C#N` it is 56.3% (active); for `CCOC(=O)C1(CCc2ccccc2)CCCN(Cc2cccn2-c2ncccn2)C1` (stereo unspecified) it is 13%.
In the case of `Fc1ccccc1Cc1noc(CN2CCN(c3nc4ccccc4s3)CC2)n1`, the inhibition is 60.6% (active).
The figure for `CC(C)(C)n1cccc(/C=N\NC(N)=S)c1=S` is -2.91%; for `Fc1ccccc1CNCC1(c2ccnc(-c3ccc(Cl)cc3)c2)CC1` it is 44%; for `Cn1c(-c2cccc(C(F)(F)F)c2)cc2c(Nc3ccncc3)nccc21` it is 97.1% (active).
The figure for `Cc1ccc(/C=C2\CNC/C(=C\c3ccc(C)cc3)C2=O)cc1` is 27.8%.
Turning to `Cc1cc(NC(=O)CN2CCOC(C)C2)ccc1Br` (stereo unspecified), the inhibition was 16.5%.
The figure for `CCc1cc(=O)[nH]c(-n2nc(C)cc2NC(=O)Cc2cccs2)n1` is 101% (active).
As to `O=S(=O)(Nc1ccc(Cl)cc1F)c1ccc(Br)cc1Cl`, the inhibition was 71% (active).
For the molecule `COCC(Nc1ncc(Br)cn1)c1ccc(C)o1` (stereo unspecified), the inhibition is 38.8%.
Turning to `Nc1cccc2c([N+](=O)[O-])cccc12`, the inhibition is 8.31%.
For the molecule `CCNC(=O)c1cc(Oc2ccc(C)cc2Br)ccn1`, the inhibition is 89.2% (active).
Take `Cc1cc(-c2nc3c(C)cccc3o2)ccc1NC(=O)C(C)C`: the inhibition is 58.5% (active).
The figure for `O=S(=O)(Nc1ccc(Br)cc1F)c1cccs1` is 31.8%; for `FC(F)(F)c1cccc(Cc2noc(CN3CCC(OCc4ccccn4)CC3)n2)c1` it is 32%; for `O=C(O)c1cc(F)ccc1NS(=O)(=O)c1ccc(Cl)cc1` it is 70% (active).
As for `CN(C)C(=S)SSC(=S)N(C)C`, the inhibition was 102% (active).
The figure for `O=c1c(Cl)c(Oc2ccccc2)cnn1Cc1ccccc1` is 24.6%.
The figure for `C=C1N(C)c2cc([N+](=O)[O-])c(N)cc2C1(C)C` is 64.8% (active).
The figure for `Nc1nc(-c2ccccc2Cl)co1` is 12%; for `CCOc1ccc(/C=N\Nc2nc(-c3ccc(OC)c(OC)c3)cs2)cc1` it is 79.8% (active).
For `COc1ccc(-c2c(C)noc2-c2ccc(OC)cc2O)cc1`, the inhibition was 16.2%.
The figure for `COC(C)c1ccc(-c2ccc(NC(=O)CN)c(F)c2)cc1` (stereo unspecified) is 70.7% (active).
The figure for `O=c1oc(-c2ccc([N+](=O)[O-])cc2Cl)nc2cc(Cl)ccc12` is 28.8%; for `CN(C)c1ccc(NC(=O)C2C[C@H]2c2ccccc2)cc1C(=O)NC1CCCCC1` (stereo partly specified) it is 20%; for `Cc1ccc(Oc2ccc3c(C4CC4)noc3n2)cc1F` it is 64.9% (active).
The figure for `CCN1C(=O)SC(Nc2ccc(C)c(Cl)c2)C1=O` (stereo unspecified) is 96.3% (active); for `Cc1csc(C(C)NCc2ccc(OCC(C)C)cc2)n1` (stereo unspecified) it is 51.6% (active); for `CCc1c(C)nc(-n2nc(C)cc2NC(=O)c2ccc(C)c(C)c2)[nH]c1=O` it is 42.5%.
For the molecule `O=C(O)CCc1ncc(-c2ccc(Cl)cc2)o1`, the inhibition is 90.3% (active).
As for `Cc1noc(CNC(C)(C)Cc2ccc(Br)cc2)n1`, the inhibition is -9.14%.
The figure for `COc1ccc(OCC(=O)Nc2cc(C3CC3)nn2-c2nc(C)cc(=O)[nH]2)cc1` is -5.9%.
The figure for `C=C(C)CNC(=S)NN=CC1=CCC2CC1C2(C)C` (stereo unspecified) is 23%; for `S=c1[nH]nc(COc2ccc(Cl)cc2)o1` it is 91.8% (active); for `CCCCOc1c(I)cc(CNCCN(C)C)cc1OCC` it is -1.94%.
In the case of `NC(=O)c1cccc(COc2cc(Cl)cc(Cl)c2)c1`, the inhibition is 49.7%.
The figure for `N[C@@H](CO)C(=O)Nc1ccc(Cc2ccccc2)cc1` is 89.6% (active); for `Cc1cc(=O)[nH]c(-n2nc(C)cc2NC(=O)C2CC2)n1` it is 100% (active); for `OCC1(Cc2ccccc2)CCCN(c2ccc(-c3ccccc3)nn2)C1` (stereo unspecified) it is 23.4%.
On to `COc1ccc(NC(=O)C(C)CS(=O)(=O)c2ccc(Br)cc2)cc1F` (stereo unspecified), for which the inhibition is 61.1% (active).
The figure for `COCc1ccc(C(=O)NC2C3CC4CC(C3)CC2C4)cc1` (stereo unspecified) is 75.8% (active); for `CCOc1ccc(OCCOc2ccccc2[N+](=O)[O-])cc1` it is 97.3% (active); for `OCC#CCSc1nnc(-c2cccc(Br)c2)o1` it is -10.9%.
The figure for `CC(C)=CCCC(C)CCNCCc1ccco1` (stereo unspecified) is -15%; for `Cc1ccc(C2=CC(c3ccc(Cl)cc3)n3nnnc3N2)cc1` (stereo unspecified) it is 102% (active); for `COc1ccc(NC(=O)C2Cc3ccc(C)cc3S2)cc1` (stereo unspecified) it is 21.4%.
The figure for `O=C1NC(=O)C(=Cc2cc(Br)c(Sc3ccc(Cl)cc3)o2)S1` is 85.2% (active).
Turning to `O=C(Nc1ccc(SC2CCCC2)cc1)c1ccc(=O)[nH]c1`, the inhibition was 53.3% (active).
The figure for `COc1ccc(OCC(=O)Nc2cc(-c3cccs3)nn2-c2nc(C)cc(=O)[nH]2)cc1` is 99.1% (active); for `CS(=O)(=O)N=C1C=C(S(=O)(=O)c2ccccc2)C(=O)c2ccccc21` it is 30.9%.
The figure for `CCOC(=O)c1ccc(NC(=O)N2CCc3nc(Cc4ccccc4OC)nc(N4CCOCC4)c3C2)cc1` is 61.8% (active); for `CCc1ccc(S(=O)(=O)NCCOc2ccc(-c3ccc(F)cc3)nn2)s1` it is 92.4% (active).
The figure for `CN(Cc1ccco1)C(=O)c1cnc(-c2ccc3c(c2)OCO3)nc1Nc1ccccc1` is 47.5%; for `CC(C)c1ccc(-c2nnn(CC(=O)NC(C)(C)C)n2)cc1` it is 4.54%; for `OCC1(CCOc2ccccc2)CCN(Cc2cc3ccccc3o2)CC1` it is 28.8%.
`Clc1cccc(C2Nc3cccc4cccc(c34)N2)c1Cl`: the inhibition was 97.7% (active).
Regarding `CC(SC1CCCC1)C(=O)N1CCCC1` (stereo unspecified), the inhibition is 52.1% (active).
The figure for `O=C1NC(=S)SC1=Cc1ccc(F)c(F)c1` is 88.5% (active); for `COc1ccc(-c2cnnc(NCCC3=CCCCC3)n2)c(OC)c1` it is “inactive”; for `Cc1ccccc1C(=O)Nc1cc(-c2ccco2)nn1-c1nc(C)c(C)c(=O)[nH]1` it is -10.1%.
The figure for `O=C(C(Br)=CNc1ccc(Cl)c(Cl)c1)C(F)(F)F` is 87% (active); for `O=C(c1csc(-c2cccnc2)n1)N1CCOC(c2ccc(Cl)cc2)C1` (stereo unspecified) it is 61% (active).
For `CCSc1nnc(SCc2cccc(OC)n2)s1`, the inhibition was 90.4% (active).
The figure for `O=C(Cc1cc(-c2cc3ccccc3o2)on1)N1CCCCC1` is 22.8%; for `CCCc1sc(C(=O)Nc2nccs2)cc1CC` it is 80.5% (active).
The figure for `C=CCN(CC=C)C(=O)CSc1nc(N)cc(=O)[nH]1` is -27.6%; for `Cc1ccc(-c2cc(C(=O)O)n3nc(C(C)(C)C)cc3n2)cc1` it is 103% (active).
The figure for `N#Cc1cnc(N(Cc2cccc(O)c2)CC2CC2)c(Cl)c1` is -4.43%.
On to `Nc1c([N+](=O)[O-])ccc2c1=[N+]([O-])C1(CCCCC1)[N+]=2[O-]`, for which the inhibition was 101% (active).
In the case of `Cc1ccc(Oc2ncccc2CNc2ncccn2)c(F)c1F`, the inhibition was 23.9%.
The figure for `CCC(C)C(=O)Nc1nc(-c2ccc(Cl)cc2)c(C)s1` (stereo unspecified) is 70.1% (active); for `CN(c1cccc(O)c1)S(=O)(=O)c1cc(Cl)sc1Cl` it is -2.74%; for `CCOC(=O)C(C#N)=NNc1sc(C(=O)OCC)c(C)c1C(=O)OCC` it is -20.8%.
The figure for `OCC1O[C@H]([S-])[C@@H](O)C(O)[C@@H]1O.[Au+]` (stereo partly specified) is 5.4%; for `Cc1nc(COc2ccc(C(=O)NCc3ccc(F)cc3)cc2)cs1` it is -15.9%; for `Cc1ccc(NC(=O)CN2CSCC2=O)cc1OCC(F)F` it is 81.5% (active).
